High-throughput results from PubChem BioAssay.
Shown are actives, neighbours in structure and some others; about 3% of the full set was active somewhere.
SENP8 block-1: SENP8 protease inhibitors, primary screen, biochemical, luminescence; inhibition, % at 10 µM; AID 2540, 2010; purified SENP8, Z-RLRGG-aminoluciferin cleavage; actives 1.2% (n = 330,000); in the data active means inhibition above about 50%
PPC-1+TRAIL kill: compounds killing PPC-1 cancer cells with TRAIL present, primary screen, TRAIL potentiator project, ATPLite luminescence, uHTS; AID 1443, 2008; actives 0.41% (n = 220,000); PPC-1 cells + TRAIL, ATPLite viability luminescence; cell killing (% activity), % at 4 µM or 5 µM;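 active means cell killing above 50% in the first pass at 4 µM, then a duplicate retest at 5 µM averaging 50% or more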;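 further: plate controls were cells with TRAIL plus DMSO for no effect and medium-only wells lacking cells for full effect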
C8 TRAIL sens: viability loss with TRAIL in NB7+C8 cells, primary screen, TRAIL sensitizer project, cell-based, ATPlite luminescence. inhibition (viability loss, TRAIL sensitization), % at 10 µM. actives 1% (n = 360,000);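 active means compounds causing at least 50% loss of cell viability in the single-dose screen, relative to plate controls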
SENP6 block: SENP6 protease inhibitors, primary screen, biochemical, luminescence, uHTS. Sentrin-specific protease 6 (Homo sapiens), Q9GZR1. Recombinant SENP6 catalytic domain, aminoluciferin luminescence. inhibition, % at 10 µM. actives 1.8% (n = 330,000). AID 2599, 2010;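 active means inhibition above about 50% at the single tested dose, limit read from the data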;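 further: plate controls were DMSO wells with enzyme for no effect and DMSO wells lacking enzyme for full effect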
SENP7 inh: SENP7 protease inhibitors, primary screen, biochemical, luminescence, uHTS | actives 1.5% (n = 330,000) | inhibition, % at 5 µM | Sentrin-specific protease 7 (Homo sapiens), Q9BQF6 | recombinant SENP7, Z-RLRGG-aminoluciferin luminescence, 40 min;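 active means inhibition above about 50% at the single test dose, limit read from the data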;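 further: plate controls were DMSO with enzyme for no effect and no enzyme buffer wells for full effect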
Target sequence (Q9BQF6 706-1050 limits assumed): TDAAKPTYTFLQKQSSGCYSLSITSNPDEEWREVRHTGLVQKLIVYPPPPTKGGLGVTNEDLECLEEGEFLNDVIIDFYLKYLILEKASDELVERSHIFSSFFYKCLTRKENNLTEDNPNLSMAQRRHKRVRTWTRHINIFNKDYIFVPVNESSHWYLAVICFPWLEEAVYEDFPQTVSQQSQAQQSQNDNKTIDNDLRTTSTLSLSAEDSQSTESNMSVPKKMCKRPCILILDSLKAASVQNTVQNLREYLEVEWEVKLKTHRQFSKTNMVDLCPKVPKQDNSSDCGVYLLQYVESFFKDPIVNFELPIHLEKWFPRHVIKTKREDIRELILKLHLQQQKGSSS
SENP8 block-2: human SENP8 protease inhibitors, primary screen, biochemical, fluorescence, Nedd8 protein substrate, uHTS; recombinant SENP8; inhibition, % at 20 µM; actives 0.64% (n = 360,000); AID 602440, 2012; in the data active means inhibition mostly above about 40%, no sharp cut-off; inactive means mostly below about 27%
SENP8 confirm: SENP8 protease inhibitors, retest, confirmation, biochemical, luminescence, single concentration. shares compounds with SENP7 inh. Recombinant SENP8, Z-RLRGG-aminoluciferin luminescence, 60 min. inhibition, % at 12.5 µM. actives 40% (n = 6,200). AID 488912, 2010;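 active means mean inhibition across replicates above about 50%, limit read from the data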
SENP6 confirm: SENP6 protease inhibitors, confirmation, biochemical, luminescence, single concentration. actives 58% (n = 6,200). inhibition, % at 12.5 µM. AID 488915, 2010. recombinant SENP6, Z-RLRGG-aminoluciferin luminescence. shares compounds with SENP7 inh
SENP7 conf: SENP7 protease inhibitors, retest, confirmation, biochemical, luminescence, single concentration; recombinant SENP7, Z-RLRGG-aminoluciferin luminescence, 40 min; actives 69% (n = 6,200); inhibition, % at 12.5 µM; shares compounds with SENP7 inh
Casp3 select: caspase-3 protease inhibitors, confirmation, selectivity assay for SENP inhibitor project, biochemical, single concentration; purified caspase-3, Z-DEVD-aminoluciferin luminescence, 60 min; actives 60% (n = 6,200); inhibition, % at 12.5 µM; shares compounds with SENP7 inh; AID 488918, 2010;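 active means mean inhibition above about 50%, limit read from the data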;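 further: plate controls were enzyme with DMSO for no effect and wells without caspase-3 for full effect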
Target sequence (P42574 28-227 limits assumed): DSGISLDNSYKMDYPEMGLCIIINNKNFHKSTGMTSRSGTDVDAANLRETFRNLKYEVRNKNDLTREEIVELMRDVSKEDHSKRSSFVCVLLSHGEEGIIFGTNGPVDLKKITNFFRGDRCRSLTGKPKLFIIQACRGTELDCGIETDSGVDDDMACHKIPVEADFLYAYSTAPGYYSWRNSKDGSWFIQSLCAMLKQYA
Luc interf: luminescence interference (SENP counter-screen) | shares compounds with SENP7 inh | Pre-incubated SENP8/Z-RLRGG-aminoluciferin, luciferase luminescence interference | inhibition, % at 12.5 µM | actives 39% (n = 6,200);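 active means mean inhibition above about 50% when retested at one dose, limit read from the data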;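 further: plate controls were DMSO wells with completed reaction for no effect and substrate without enzyme for full effect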
The depositor's hits bear a star; . = no result shown.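 How the source made its calls, unless noted: active means mean inhibition above about 50% in the one-dose retest (limit read from the data); inactive means the rest.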

SMILES	SENP8 block-1	PPC-1+TRAIL kill	C8 TRAIL sens	SENP6 block	SENP7 inh	SENP8 block-2	SENP8 confirm	SENP6 confirm	SENP7 conf	Casp3 select	Luc interf
CCOc1ccc2nc(NC(=O)c3ccc(C)o3)sc2c1	94.1*	.	57.9*	96.3*	97.8*	-427.8	2.7	95.4*	102.1*	90.6*	9.6
O=C(O)c1ccccc1OCc1nc2ccccc2s1	89.5*	.	-3.8	92.4*	91.6*	-2.0	91.1*	92.6*	100.0*	84.7*	79.4*
COc1ccc(NC(=O)c2cc(F)cc(F)c2)cc1Cl	-8.8	7.4	-3.4	13.1	24.0	4.8	.	.	.	.	.
Cc1ccc(C=C2C(=O)c3ccccc3C2=O)o1	79.1*	20.2	0.7	97.0*	95.4*	22.1	96.2*	97.3*	101.0*	96.5*	74.7*
O=[N+]([O-])c1cccc(/C=N/Nc2nccnc2Cl)c1	82.5*	39.2	-2.0	93.8*	93.5*	13.4	91.4*	90.9*	99.5*	96.7*	82.7*
Cc1cnc(NC(=O)C2CC(=O)N(c3cccc(Cl)c3)C2)s1 (centres undefined)	-8.3	.	36.5	-2.6	0.3	2.9	.	.	.	.	.
COCCN1CC(C(=O)NCCc2nc(C)c(C)s2)CCC1=O (centres undefined)	-3.5	.	-8.4	-4.3	-4.0	11.0	.	.	.	.	.
CC(=O)Nc1ccc(S(=O)(=O)NC2=C(N3CCN(c4ccc(F)cc4)CC3)C(=O)c3ccccc3C2=O)cc1	29.0	24.0	47.2	62.6*	44.1	78.3*	31.2	56.2*	18.6	53.0*	-0.6
O=C(O)c1ccc(OC2CSC2)cc1	40.5	3.1	11.5	51.7*	-1.3	22.4	55.1*	54.1*	25.6	12.9	37.6
COc1cccc(NC(=O)N2CCN(c3nnnn3-c3ccccc3)CC2)c1	-1.2	16.8	0.8	1.0	5.9	5.4	.	.	.	.	.
Cc1ccccc1C(=O)O/N=C(\N)c1ccccc1	93.1*	.	91.5*	94.8*	100.1*	12.8	96.9*	97.7*	102.2*	98.1*	95.6*
O=C(NC(=S)Nc1cc([N+](=O)[O-])ccc1O)c1ccc2c(c1)OCO2	89.1*	.	39.1	90.4*	81.4*	20.8	93.1*	93.6*	97.0*	86.8*	77.3*
Cc1ccc2nc(-c3ccc(O)cc3)oc2c1	85.5*	.	79.4*	84.9*	74.5*	-407.0	83.9*	83.8*	94.3*	67.7*	24.2
O=C(Nc1ccc(Cl)cn1)c1ccccc1F	63.9*	44.7	35.7	81.8*	80.4*	-2.7	1.6	70.8*	93.1*	84.6*	42.5
O=S(=O)(O)c1cc(O)c(N=Nc2ccc(O)cc2O)c2ccccc12	.	.	18.0	.	.	12.0	.	.	.	.	.
COc1ccc(NC(=O)c2cccc(S(=O)(=O)N3CCOCC3)c2)cc1	-7.7	.	10.1	-7.6	-6.6	14.0	.	.	.	.	.
COc1ccc(OC)c(S(=O)(=O)N2CCC(C(=O)NCc3cccnc3)CC2)c1	-5.7	.	4.9	7.0	0.8	8.9	.	.	.	.	.
COc1ccc(-c2csc(N3C(=N)SCC3=O)n2)cc1	79.9*	25.8	21.3	73.8*	8.8	20.9	19.9	12.2	17.0	17.9	0.1
COc1ccccc1CCn1c(N)c(C#N)c2nc3ccccc3nc21	22.5	0.3	-14.2	50.8*	24.5	-283.3	-20.1	-5.9	-3.0	-6.4	-3.4
Cc1cc(C)c(/C([O-])=C(/C(=S)Nc2ccc(SC(F)F)cc2)[n+]2ccccc2)cc1C	-5.4	-4.0	-4.2	17.7	-1.8	11.2	.	.	.	.	.
Cc1oc2ccc(OCc3ccccc3Cl)cc2c1C(=O)O	36.8	.	3.8	61.7*	-0.3	19.9	35.4	40.0	51.1*	55.0*	22.3
O=C(Nc1ccc2c(c1)OCO2)Nc1ccccc1F	94.7*	.	24.8	94.0*	98.9*	0.9	96.5*	97.9*	101.8*	96.8*	68.2*
O=C(CSc1cccc[n+]1[O-])Nc1cc(Cl)ccc1[N+](=O)[O-]	-4.4	.	9.5	0.8	-6.7	14.2	.	.	.	.	.
O=C(NCCc1nc2ccccc2[nH]1)c1ccc(Br)o1	-8.2	.	-9.8	-23.7	-0.9	23.4	.	.	.	.	.
COC(=O)c1sccc1NC(=O)Cc1ccc(OC)c(OC)c1	-8.3	5.5	-3.8	-1.1	-0.2	14.8	.	.	.	.	.
SMILES	SENP8 block-1	PPC-1+TRAIL kill	C8 TRAIL sens	SENP6 block	SENP7 inh	SENP8 block-2	SENP8 confirm	SENP6 confirm	SENP7 conf	Casp3 select	Luc interf
COc1cccc(/C=N/N2CCOCC2)c1O	5.7	15.6	21.6	28.1	29.2	7.7	.	.	.	.	.
CCN(CC)S(=O)(=O)c1ccc(-c2cn3cc(Cl)ccc3n2)cc1	-10.9	.	20.6	-4.4	3.2	-305.5	.	.	.	.	.
COc1ccc(N2CC(C(=O)NC3CCSC3=O)CC2=O)cc1 (centres undefined)	-4.4	.	1.2	-3.0	-0.7	3.7	.	.	.	.	.
Nc1nc(-c2cc3ccccc3o2)cs1	39.4	0.5	16.4	71.5*	39.4	6.8	51.6*	53.3*	81.4*	56.0*	11.6
Cc1[nH]c(C)c(S(=O)(=O)NCc2ccc(F)cc2)c1C(=O)N1CCCC1	-5.1	.	7.9	-5.7	-6.6	10.6	.	.	.	.	.
O=C(NNc1nc2ccccc2nc1C(F)(F)F)c1ccccc1	-5.3	-12.2	4.7	-7.3	-8.3	7.2	.	.	.	.	.
Cc1cc(C)nc(SCc2ccc(Br)cc2)n1	-12.5	.	-15.7	-23.3	59.7*	0.5	-21.7	-11.9	2.6	0.2	2.1
CCCc1cc(=O)[nH]c(SCC(=O)N2CCC(C)CC2)n1	3.3	.	-17.2	7.0	2.7	4.9	.	.	.	.	.
c1ccc(-c2nnc(-c3ccccn3)s2)nc1	83.5*	48.4	38.0	89.8*	89.4*	-20.0	91.0*	93.2*	101.5*	96.4*	87.7*
Cc1cc(O)cc2c1C(=O)/C(=C/c1ccco1)O2	63.5*	.	-3.2	66.7*	1.5	-71.2	85.3*	86.6*	98.5*	89.5*	89.1*
